# Results reported in PubChem BioAssay (NCI).
# About 83,000 compounds went through this panel and 20% of them were active in at least one assay; those are over-represented in the sample as a whole.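 Treatment: one concentration, 48 hours, 96-well format. Scoring: percent growth, with anything below 10 considered active.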 Unmarked numbers belong to inactive results. Activity calls are given as the source filed them.
# Test system: MOLT-4 leukemia
# Experiment: NCI-60 one-dose screen, 48 h (100 = growth as untreated, 0 = no growth, -100 = all killed)
# Details: 10 µM unless noted
# Method: Growth inhibition of the MOLT-4 human tumor cell line is measured as a screen for anti-cancer activity. Cells are grown in 96 well plates and exposed to the test compound for 48 hours. Compounds are tested at a single concentration, which is 10^-5 M for most compounds. The reported endpoint is percent growth (GI% or GIPRCNT), where numbers from 0 - 100% represent growth inhibition, and numbers from -100% - 0 represent cell death. For example, a value of 40 represents 60% growth inhibition. A value of 0 means no net growth occurred over the course of the experiment. A value of -40 indicates 40% of cells at the beginning of the experiment died by the end of the experiment. A value of -100 means all cells are dead at the end of the experiment.
# NCI-60 Human Tumor Cell Lines Screen was performed using the standard one-dose NCI protocol, which is described in more detail at https://dtp.cancer.gov/discovery_development/nci-60/default.htm.
# Compounds with GIPRCNT values below 10 were considered active. Activity score was based on GIPRCNT using the following formula: […]
# Score is 0 for GIPRCNT values of 100 or above, 50 for GIPRCNT values of 0, and 100 for GIPRCNT values of -100.
row,SMILES,growth
1,CCCCCN(CCCCC)CC(O)c1cc(C)c2ccc3cc(C(C)C)ccc3c2c1 (stereo not given),-21.5% (active)
2,COc1ccc(C2=CC(c3cc(OC)c(OC)c(OC)c3)n3ncnc3N2)cc1 (stereo not given),17.3%
3,Cc1ccnc(Nc2ccc([N+](=O)[O-])c(NCCN3CCOCC3)n2)c1,11.7%
4,CN(Cc1ccccc1)c1nc(Cl)c(C2CC(c3ccccc3)=NN2c2ccccc2)s1 (stereo not given),97.1%
5,COc1ccc(C(=O)Cn2c(C(=O)c3ccc(OC)cc3)nc3ccccc32)cc1,15.6%
6,CC1(C)CC[C@]2(C(=O)N[C@H](CO)Cc3ccccc3)CC[C@]3(C)C(=CC[C@@H]4[C@@]5(C)CCCNC(C)(C)[C@@H]5CC[C@]43C)[C@@H]2C1,35.1%
7,FC(F)(F)Oc1cccc(-c2cnc3ccc(-c4ccncc4)nn23)c1,4.08% (active)
8,Cc1ccc2c(-n3nc(C#N)c(C#N)c3N)cc(=O)[nH]c2c1,99.3%
9,CCOC(=O)c1c(C)nc2c(c1N)CC(=O)N2Cc1ccc(OC)cc1,90.3%
10,Cc1ncc(C(=O)Nc2ccc(CN3CCN(C)CC3)c(C(F)(F)F)c2)cc1C#Cc1cnc(N)c2ncccc12,-24.9% (active)
11,CCOC(=O)c1ccccc1-c1c2ccc(=[N+](C)C)cc-2oc2cc(N(C)C)ccc12,31.5%
12,N#CC1=C(N)Oc2ccc3ccccc3c2C1c1ccc([N+](=O)[O-])cc1 (stereo not given),68.6%
13,COC(=O)c1ccc(NC(=O)Nc2ccc(C(=O)OC)cc2)cc1,79.9%
14,N#Cc1cccc(C2C3=C(COC3=O)N(CCO)c3cc4c(cc32)OCO4)c1 (stereo not given),24.8%
15,Cn1ccc(=O)nc1,74.6%
16,NS(=O)(=O)c1ccc(-c2cc(-c3nnc(SCC(=O)Nc4ccc(C(=O)/C=C/c5ccc(Cl)cc5)cc4)n3-c3ccccc3)c3ccccc3n2)cc1,68.5%
17,NS(=O)(=O)c1ccc(C(=O)NN2C(=O)c3c(Br)c(Br)c(Br)c(Br)c3C2=O)cc1,100%
18,O=S(=O)(Nc1cc(Sc2cccc3cccnc23)c(O)c2ccccc12)c1ccccc1,-7.99% (active)
19,COC(=O)c1nc(-c2ccccc2)oc1S(=O)(=O)NCC(c1ccc(Cl)cc1)N1CCOCC1 (stereo not given),7.96% (active)
20,CO[C@H](C(=O)[C@@H](O)[C@@H](C)O)[C@@H]1Cc2cc3cc(O[C@H]4C[C@@H](O[C@H]5C[C@@H](O)[C@H](O)C(C)O5)[C@H](O)C(C)(O)O4)cc(O)c3c(O)c2C(=O)[C@H]1O[C@H]1C[C@@H](O[C@H]2C[C@@H](O[C@H]3C[C@@H](OC)[C@H](O)C(C)O3)[C@@H](O)C(C)O2)[C@H](O)C(C)O1 (stereo not given in full),37.9%

row,SMILES,growth
1,O=C(Nc1ncc(Cc2ccccc2)s1)c1ccc2c(c1)OCCCO2,21.4%
2,C=C1C(=O)O[C@H]2[C@H]1CC/C(CNC(=O)c1c[nH]c3ccc(F)cc13)=C\CC[C@@]1(C)O[C@@H]21,-39.7% (active)
3,CCNc1ccc(-c2nc3ccccc3n3cccc23)cc1,71.2%
4,CC1(C)N=C(N)N=C(N)N1c1cccc(CCc2ccccc2)c1,30.5%
5,COc1ccc(/C=C(/C(=O)n2cnnn2)c2cc(OC)c(OC)c(OC)c2)cc1,40.5%
6,C=C(C)[C@@H]1CC[C@]2(C(=O)N3CCN(C)CC3)CC[C@]3(C)[C@H](CC[C@@H]4[C@@]5(C)CC[C@H](OC(=O)c6ccccc6C(=O)O)C(C)(C)[C@@H]5CC[C@]43C)[C@@H]12,88.7%
7,O=c1cc(-c2ccccc2)[nH]c2ncc(-c3ccc(F)cc3)n12,39.9%
8,CCN(CC)c1ccc(/C=N/NC(=O)Cc2ccc(Nc3ccnc(C(F)(F)F)c3)cc2)c(O)c1,10.4%
9,Cc1ccc(S(=O)(=O)OCCCOS(=O)(=O)c2ccc(C)cc2)cc1,62.5%
10,Cc1nc2cc(O)c(O)cc2cc1Oc1ccc(NC(=O)Nc2ccc(Cl)c(Cl)c2)cc1,12.6%
11,CC1=C(CCC(C)NCc2ccc(OCCCN3CCCCC3)cc2)C(C)(C)CCC1 (stereo not given),-41.7% (active)
12,C=C1C(=O)O[C@H]2[C@H]1CC/C(COC(=O)c1ccc(C(=O)O)s1)=C\CC[C@@]1(C)O[C@@H]21,-7% (active)
13,NC1(CO)COC(c2ccccc2)OC1 (stereo not given),89%
14,COc1cccc(CCNc2ncnc3c2ncn3Cc2nnc3c4ccccc4c(Cl)nn23)c1,20.8%
15,C/C=C(\C)C(=O)N[C@H]1C(O)C[C@]2(C)C3CC[C@@]4(C)C(CC[C@@H]4C(C)N(C)C)C3CCC2C1O (stereo not given in full),17%
16,CNCc1cccc2c1OCCOCCOCCNS(=O)(=O)c1ccc(cc1)-c1cnc(N)c(n1)C(=O)N2,8.14% (active)
17,CN1CCN(c2ccc(NC(=O)c3cncnc3Nc3ccc(OCc4cccc(F)c4)c(Cl)c3)cc2)CC1,6.75% (active)
18,C=C1CC[C@@H]2[C@](C)(COC(C)=O)[C@H](OC(C)=O)CC[C@@]2(C)[C@@H]1CC(Nc1ccc(S(=O)(=O)NC(C)=O)cc1)C1=CCOC1=O (stereo not given in full),0.118% (active)
19,COc1ccc(C(=O)Cn2c(C(=O)c3ccc(Cl)cc3)nc3ccccc32)cc1,48.5%
20,CCN1C(=O)N(CC)C2C1NN=c1s/c(=C\c3ccc(C(F)(F)F)cc3)c(=O)n12 (stereo not given),10.9%
